From PubChem BioAssay AID710 (SRMLSC, 2007)
In all, about 98,000 compounds went through this assay and about 150 (0.15%) were called active. This excerpt belongs to a sample that is enriched for actives. Values without a mark were called inactive.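 The calls were made as follows: active = growth inhibition above about 50% at one test dose (limit read from the data); inactive = the rest.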

Experiment: antibacterial activity against E. coli BW25113 – strain BW25113, expanded library, OD600, primary screen (AID 710);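 also: growth measured after 20 h incubation at 37 °C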
Details: OD600 absorbance, at 100 µM, hits give high values

Row | SMILES | growth inhibition
1 | CCOC(=O)c1cc2c(ccn2C)n1CC(=O)N1CCC(C)CC1 | -6%
2 | Cc1ccc2nc(SCc3nnc(-c4ccccc4[N+](=O)[O-])o3)c(C#N)cc2c1 | -15%
3 | Cc1cccc(NC(=O)/C(=C\c2ccco2)NC(=O)c2ccccc2)c1 | -2%
4 | COc1ccccc1NC(=O)c1ccc2nc(N3C(=O)CCC3=O)sc2c1 | 0%
5 | S=c1[nH]nc(-c2ccc(Cl)cc2)n1CC1CCCO1 (stereo not drawn) | 2%
6 | O=C1/C(=C/c2cccs2)CCc2ccccc21 | 7%
7 | O=C(CC12CC3CC(CC(C3)C1)C2)Nc1ccc2c(c1)COC2=O | -1%
8 | Cc1ccc(-c2nc3ccccc3[nH]2)cc1NC(=O)c1sc2ccccc2c1Cl | -18%
9 | CC(C)c1ccc(C(=O)NCCCc2ccccc2)cc1 | 1%
10 | COc1ccc(NC(=O)CC2COc3ccccc3O2)c(OC)c1 (stereo not drawn) | 7%
11 | COC(=O)c1ccc(CSc2nc3cc(Cl)ccc3o2)cc1 | -5%
12 | CCCCn1c(=S)[nH]c2cc(S(=O)(=O)N3CCCCC3)ccc21 | 2%
13 | O=C(CC(O)(C(F)(F)F)C(F)(F)F)Nc1ccc(Cl)c(Cl)c1 | 88% (active)
14 | CCOCCOCCC(C(=O)O)P(=O)(c1ccccc1)c1ccccc1 (stereo not drawn) | 7%
15 | COc1ccc(NC(=O)CSc2nc(NS(=O)(=O)c3ccc(C)cc3)cc(=O)[nH]2)cc1 | -5%
16 | O=C(Nc1ccc2nc3n(c(=O)c2c1)CCCCC3)c1ccccc1Cl | -6%
17 | CSc1ccc(CCNC(=O)C2CCN(c3nnc(-n4cccc4)s3)CC2)cc1 | -3%
18 | CN(C)C(=O)c1cc(Br)ccc1Cl | 2%
19 | OCCNc1nc2ccccc2[nH]1 | 2%
20 | CCOC(=O)C(=CNc1cccc(C)n1)C(=O)OCC | -6%
21 | COc1ccc(NC(=O)CSc2nc(N)c(-c3ccccc3)c(=O)[nH]2)cc1 | -12%
22 | Cc1ccc(Oc2ccc3c(c2)C(=O)N(c2cccc4cccnc24)C3=O)cc1 | 3%
23 | COC(=O)C1=C(Nc2ccc(OC)cc2)C=C(C)C(C(=O)OC)C1c1ccc(C)cc1 (stereo not drawn) | -13%
24 | COC(=O)CNC(c1ccccc1Cl)c1cc(Br)ccc1NC(=O)CCN1CCOCC1 (stereo not drawn) | -3%
25 | CC(CN1CCOCC1)c1ccccc1 (stereo not drawn) | 4%
26 | CSc1ccccc1C(=O)Nc1cccc(C(C)=O)c1 | -4%
27 | COc1ccc([N+](=O)[O-])cc1C1NN=C(c2cccc3ccccc23)S1 (stereo not drawn) | 3%
28 | CC1(C)Cc2nc3sc4c(SCC(=O)NC(c5ccccc5)c5ccccc5)ncnc4c3cc2CO1 | -10%
